Of roughly 8,800 targets only a part is listed; those with a hit were picked by preference. About 0.5% of all pairs of compound and target were hits.

Sequence of UniProt O15243 (O15243 whole entry, looked up): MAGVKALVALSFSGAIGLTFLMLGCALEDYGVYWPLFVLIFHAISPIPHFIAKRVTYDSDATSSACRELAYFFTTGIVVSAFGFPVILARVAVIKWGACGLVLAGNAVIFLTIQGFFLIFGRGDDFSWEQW
Sequence of UniProt Q9H204 (Q9H204 whole entry, looked up): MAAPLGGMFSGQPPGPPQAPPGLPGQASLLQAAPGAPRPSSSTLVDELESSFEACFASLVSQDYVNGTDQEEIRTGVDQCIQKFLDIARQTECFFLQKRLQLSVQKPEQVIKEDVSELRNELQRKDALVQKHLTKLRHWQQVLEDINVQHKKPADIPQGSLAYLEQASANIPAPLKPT
Sequence of UniProt Q9Y2E5 (Q9Y2E5 whole entry, looked up): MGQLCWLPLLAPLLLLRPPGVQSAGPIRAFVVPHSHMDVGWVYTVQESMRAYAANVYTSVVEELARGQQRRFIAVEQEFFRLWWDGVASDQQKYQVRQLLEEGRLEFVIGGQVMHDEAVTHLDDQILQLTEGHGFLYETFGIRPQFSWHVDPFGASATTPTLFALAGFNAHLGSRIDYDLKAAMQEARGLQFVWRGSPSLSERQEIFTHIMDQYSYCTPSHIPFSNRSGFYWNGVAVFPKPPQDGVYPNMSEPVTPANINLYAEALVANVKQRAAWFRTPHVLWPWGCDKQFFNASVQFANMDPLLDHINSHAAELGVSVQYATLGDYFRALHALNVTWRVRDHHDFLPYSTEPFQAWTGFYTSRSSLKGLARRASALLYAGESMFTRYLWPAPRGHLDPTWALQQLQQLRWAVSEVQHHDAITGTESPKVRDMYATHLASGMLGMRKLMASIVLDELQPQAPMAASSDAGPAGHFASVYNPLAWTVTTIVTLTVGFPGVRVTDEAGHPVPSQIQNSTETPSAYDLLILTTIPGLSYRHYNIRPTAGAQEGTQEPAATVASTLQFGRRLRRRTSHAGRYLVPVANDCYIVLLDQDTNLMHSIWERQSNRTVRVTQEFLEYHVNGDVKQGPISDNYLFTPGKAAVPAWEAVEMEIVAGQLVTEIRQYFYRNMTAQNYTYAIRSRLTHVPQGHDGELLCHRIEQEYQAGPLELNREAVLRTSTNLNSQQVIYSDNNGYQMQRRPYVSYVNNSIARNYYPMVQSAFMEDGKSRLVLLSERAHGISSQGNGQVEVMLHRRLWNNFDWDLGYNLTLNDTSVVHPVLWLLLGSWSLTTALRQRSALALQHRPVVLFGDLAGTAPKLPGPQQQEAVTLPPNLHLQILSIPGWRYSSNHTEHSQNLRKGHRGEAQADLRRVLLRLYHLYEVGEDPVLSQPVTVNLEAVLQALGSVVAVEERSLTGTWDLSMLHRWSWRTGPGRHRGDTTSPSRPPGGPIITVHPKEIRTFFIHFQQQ
Sequence of UniProt Q96NW7 (Q96NW7 whole entry, looked up): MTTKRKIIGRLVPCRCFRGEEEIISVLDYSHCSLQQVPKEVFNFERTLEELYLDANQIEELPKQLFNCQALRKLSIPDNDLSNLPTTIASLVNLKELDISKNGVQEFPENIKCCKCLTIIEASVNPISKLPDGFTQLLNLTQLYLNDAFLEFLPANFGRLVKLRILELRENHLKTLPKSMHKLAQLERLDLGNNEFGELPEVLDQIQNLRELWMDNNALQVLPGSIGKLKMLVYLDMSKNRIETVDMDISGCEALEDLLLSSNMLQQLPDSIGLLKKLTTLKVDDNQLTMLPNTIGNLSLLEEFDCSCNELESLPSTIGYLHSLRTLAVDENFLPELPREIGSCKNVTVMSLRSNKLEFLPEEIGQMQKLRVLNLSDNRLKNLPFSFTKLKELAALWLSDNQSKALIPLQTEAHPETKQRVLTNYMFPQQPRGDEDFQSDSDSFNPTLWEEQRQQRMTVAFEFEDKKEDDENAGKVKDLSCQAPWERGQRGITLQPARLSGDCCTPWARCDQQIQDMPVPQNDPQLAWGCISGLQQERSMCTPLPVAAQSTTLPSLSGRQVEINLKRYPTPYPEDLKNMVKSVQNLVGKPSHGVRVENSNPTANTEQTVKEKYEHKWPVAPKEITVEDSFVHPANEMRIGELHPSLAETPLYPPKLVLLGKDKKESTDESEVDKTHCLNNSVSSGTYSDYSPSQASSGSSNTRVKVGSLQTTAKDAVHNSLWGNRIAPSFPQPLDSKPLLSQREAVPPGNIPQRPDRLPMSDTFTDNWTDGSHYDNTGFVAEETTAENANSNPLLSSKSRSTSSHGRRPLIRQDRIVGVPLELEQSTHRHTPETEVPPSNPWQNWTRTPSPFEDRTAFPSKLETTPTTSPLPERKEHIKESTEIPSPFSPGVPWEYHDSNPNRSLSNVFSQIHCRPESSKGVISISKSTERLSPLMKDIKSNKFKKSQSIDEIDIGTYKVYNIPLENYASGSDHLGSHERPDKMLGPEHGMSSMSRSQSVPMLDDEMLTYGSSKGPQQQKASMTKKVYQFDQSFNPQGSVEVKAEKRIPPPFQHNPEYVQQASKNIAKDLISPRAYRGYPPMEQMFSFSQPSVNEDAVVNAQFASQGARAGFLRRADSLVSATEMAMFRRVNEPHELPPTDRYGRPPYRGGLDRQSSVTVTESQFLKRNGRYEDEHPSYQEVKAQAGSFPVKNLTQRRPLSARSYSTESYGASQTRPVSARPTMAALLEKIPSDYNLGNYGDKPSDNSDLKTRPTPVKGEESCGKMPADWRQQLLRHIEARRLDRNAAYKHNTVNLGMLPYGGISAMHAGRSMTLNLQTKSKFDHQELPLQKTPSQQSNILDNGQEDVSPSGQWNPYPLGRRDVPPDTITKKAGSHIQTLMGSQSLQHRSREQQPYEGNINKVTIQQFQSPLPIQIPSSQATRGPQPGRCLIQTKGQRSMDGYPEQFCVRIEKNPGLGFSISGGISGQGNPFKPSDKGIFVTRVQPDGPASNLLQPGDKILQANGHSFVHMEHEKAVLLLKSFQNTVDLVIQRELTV
Sequence of UniProt O75970 (O75970 whole entry, looked up): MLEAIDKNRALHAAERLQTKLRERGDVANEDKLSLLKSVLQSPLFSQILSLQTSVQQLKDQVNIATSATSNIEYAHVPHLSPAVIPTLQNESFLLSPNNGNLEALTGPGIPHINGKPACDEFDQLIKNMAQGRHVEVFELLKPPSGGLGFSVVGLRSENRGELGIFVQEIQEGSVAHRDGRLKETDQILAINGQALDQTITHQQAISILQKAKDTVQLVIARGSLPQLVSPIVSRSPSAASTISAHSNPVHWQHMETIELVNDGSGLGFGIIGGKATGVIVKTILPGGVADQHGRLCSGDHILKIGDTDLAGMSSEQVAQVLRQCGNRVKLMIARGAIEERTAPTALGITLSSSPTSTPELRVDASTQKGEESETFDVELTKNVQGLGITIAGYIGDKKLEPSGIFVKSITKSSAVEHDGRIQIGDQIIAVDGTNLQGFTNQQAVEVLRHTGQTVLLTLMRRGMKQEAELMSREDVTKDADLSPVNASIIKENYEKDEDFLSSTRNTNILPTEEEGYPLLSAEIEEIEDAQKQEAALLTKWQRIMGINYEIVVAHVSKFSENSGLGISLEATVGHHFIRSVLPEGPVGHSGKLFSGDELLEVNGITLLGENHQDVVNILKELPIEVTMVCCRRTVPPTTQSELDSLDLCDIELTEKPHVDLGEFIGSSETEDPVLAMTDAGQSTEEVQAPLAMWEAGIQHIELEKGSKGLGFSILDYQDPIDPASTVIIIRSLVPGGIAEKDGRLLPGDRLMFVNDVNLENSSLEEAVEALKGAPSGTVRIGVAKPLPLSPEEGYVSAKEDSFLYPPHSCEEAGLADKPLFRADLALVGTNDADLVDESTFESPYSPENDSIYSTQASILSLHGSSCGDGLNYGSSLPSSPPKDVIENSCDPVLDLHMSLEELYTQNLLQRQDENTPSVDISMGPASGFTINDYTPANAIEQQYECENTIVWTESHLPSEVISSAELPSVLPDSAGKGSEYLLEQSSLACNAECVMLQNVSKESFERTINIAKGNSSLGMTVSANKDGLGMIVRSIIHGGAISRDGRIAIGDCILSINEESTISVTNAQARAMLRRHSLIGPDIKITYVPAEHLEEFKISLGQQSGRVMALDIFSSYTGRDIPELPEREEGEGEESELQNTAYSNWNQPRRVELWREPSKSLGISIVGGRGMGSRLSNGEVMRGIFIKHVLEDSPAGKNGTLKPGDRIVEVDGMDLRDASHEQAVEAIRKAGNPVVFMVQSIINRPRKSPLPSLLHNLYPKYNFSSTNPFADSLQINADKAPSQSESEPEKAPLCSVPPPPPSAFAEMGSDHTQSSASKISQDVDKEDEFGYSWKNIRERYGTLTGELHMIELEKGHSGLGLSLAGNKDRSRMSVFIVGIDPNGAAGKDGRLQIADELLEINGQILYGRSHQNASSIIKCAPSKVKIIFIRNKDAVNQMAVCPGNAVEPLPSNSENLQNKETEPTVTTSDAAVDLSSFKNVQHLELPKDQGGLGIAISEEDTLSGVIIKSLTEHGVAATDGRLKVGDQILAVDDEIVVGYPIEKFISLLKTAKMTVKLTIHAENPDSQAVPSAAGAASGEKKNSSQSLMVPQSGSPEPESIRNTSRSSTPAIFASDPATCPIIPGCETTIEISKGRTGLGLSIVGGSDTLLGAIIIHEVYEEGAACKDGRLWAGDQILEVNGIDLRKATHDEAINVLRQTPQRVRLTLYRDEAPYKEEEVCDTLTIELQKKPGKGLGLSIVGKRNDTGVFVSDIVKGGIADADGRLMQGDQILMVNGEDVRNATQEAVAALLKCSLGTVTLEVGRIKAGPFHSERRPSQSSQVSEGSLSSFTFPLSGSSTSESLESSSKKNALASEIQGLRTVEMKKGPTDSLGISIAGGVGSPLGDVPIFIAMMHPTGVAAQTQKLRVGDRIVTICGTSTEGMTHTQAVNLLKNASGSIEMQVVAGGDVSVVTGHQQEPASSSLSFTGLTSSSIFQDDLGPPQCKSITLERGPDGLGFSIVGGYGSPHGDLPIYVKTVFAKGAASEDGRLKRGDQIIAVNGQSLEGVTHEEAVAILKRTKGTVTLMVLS
Sequence of UniProt Q16553 (Q16553 whole entry, looked up): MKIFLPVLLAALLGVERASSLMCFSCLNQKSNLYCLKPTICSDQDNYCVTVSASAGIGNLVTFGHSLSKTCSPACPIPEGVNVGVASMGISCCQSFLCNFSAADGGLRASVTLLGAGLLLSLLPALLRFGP

Compound in the first assay: CC1=C(C=C(C=C1)NC(=O)C2=CC(=CC=C2)C(C)(C)C#N)NC3=CC4=C(C=C3)N=CN(C4=O)C
Nature of the assay: log2 fold change, soluble protein after heating vs DMSO (PISA); higher = thermal stabilisation; K562 lysate, 10 uM; active = over 0.2 and 3.5 SD of the protein, either way, in both replicates (recomputed). In short, it runs like this: (§1)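 Thermal stability, expressed as log-two fold change relative to solvent controls, is given from duplicates. Crude K562 extract in PBS pH 7.4 with 1 mM MgCl2, at 1 mg/mL protein, was treated with 10 μM compound for 30 min and heated in aliquots for 3 min across 48°C-58°C. After pooling, adjustment to 0.5% NP-40 at 4°C and centrifugation at 21,000xg for 90 min, supernatant protein was measured by TMTpro 16plex LC-MS/MS with channel sums equalised.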
As for MPDZ (UniProt O75970), the log2 fold change was 0.057 (inactive).

For the target KIF3C (UniProt O14782), the log2 fold change is -0.007 (inactive).

In the case of MRPL22 (UniProt Q9NWU5), the log2 fold change is -0.017 (inactive).

With LRIF1 (UniProt Q5T3J3), the log2 fold change was -0.031 (inactive).

As for MCUB (UniProt Q9NWR8), the log2 fold change is 0.443 (active).

Consider MEGF8 (UniProt Q7Z7M0), for which the log2 fold change was 0.079 (inactive).

MAN2B2 (UniProt Q9Y2E5): the log2 fold change is -0.013 (inactive).

Consider MRPL27 (UniProt Q9P0M9), for which the log2 fold change was -0.028 (inactive).

With MAP3K4 isoform 2 (UniProt Q9Y6R4), the log2 fold change is -0.005 (inactive).

For the target KIF18B (UniProt Q86Y91), the log2 fold change was 0 (inactive).

With LRRIQ1 (UniProt Q96JM4), the log2 fold change is 0.671 (active).

Turning to LGALS3BP (UniProt Q08380), the log2 fold change is -0.009 (inactive).

KRAS (UniProt P01116): the log2 fold change is -0.048 (inactive).

For the target LEPROT (UniProt O15243), the log2 fold change was 0.181 (inactive).

For LYN isoform 2 (UniProt P07948), the log2 fold change was 0.333 (inactive).

In the case of LIMK1 (UniProt P53667), the log2 fold change was -0.085 (inactive).

Consider MED28 (UniProt Q9H204), for which the log2 fold change was 0.11 (inactive).

For MRPL30 isoform 2 (UniProt Q8TCC3), the log2 fold change was 0.02 (inactive).

Regarding LRRC7 (UniProt Q96NW7), the log2 fold change is -0.062 (inactive).

Turning to KRAS isoform 2 (UniProt P01116), the log2 fold change was -0.025 (inactive).

Turning to METTL21A (UniProt Q8WXB1), the log2 fold change was 0 (inactive).

In the case of LRP1 (UniProt Q07954), the log2 fold change was 0.378 (inactive).

Regarding LRRC9 (UniProt Q6ZRR7), the log2 fold change is 0.042 (inactive).

For MAPK7 (UniProt Q13164), the log2 fold change is -0.034 (inactive).

Turning to MED25 isoform 3 (UniProt Q71SY5), the log2 fold change is 0.035 (inactive).

In the case of KIFC3 isoform 6 (UniProt Q9BVG8), the log2 fold change was 0.193 (inactive).

With MME (UniProt P08473), the log2 fold change is 0.007 (inactive).

Take LSM11 (UniProt P83369): the log2 fold change is -0.161 (inactive).

As for MAPKAP1 (UniProt Q9BPZ7), the log2 fold change was 0.007 (inactive).

KMT2B (UniProt Q9UMN6): the log2 fold change is -0.072 (inactive).

For MRC2 (UniProt Q9UBG0), the log2 fold change was 0.133 (inactive).

Compound in the next assay: CC1=C(C=C(C=C1)NC(=O)C2=CC(=CC=C2)N(C)C)NC(=O)C3=CC=C(C=C3)O
The assay is described as above. A digest of the protocol:
as §1
On to MPDZ (UniProt O75970), for which the log2 fold change was 0.076 (inactive).

For KIF3C (UniProt O14782), the log2 fold change is 0.023 (inactive).

For the target MRPL22 (UniProt Q9NWU5), the log2 fold change was 0.051 (inactive).

On to LRIF1 (UniProt Q5T3J3), for which the log2 fold change was 0.046 (inactive).

As for MCUB (UniProt Q9NWR8), the log2 fold change was 0.04 (inactive).

Take MEGF8 (UniProt Q7Z7M0): the log2 fold change is 0.154 (inactive).

In the case of MAN2B2 (UniProt Q9Y2E5), the log2 fold change is -0.024 (inactive).

Take MRPL27 (UniProt Q9P0M9): the log2 fold change is 0.1 (inactive).

LRRIQ1 (UniProt Q96JM4): the log2 fold change is 0.047 (inactive).

KRAS (UniProt P01116): the log2 fold change was 0.07 (inactive).

MDM1 (UniProt Q8TC05): the log2 fold change was -0.019 (inactive).

With LEPROT (UniProt O15243), the log2 fold change was 0.016 (inactive).

For LYN isoform 2 (UniProt P07948), the log2 fold change is -0.008 (inactive).

For the target LIMK1 (UniProt P53667), the log2 fold change is 0.059 (inactive).

For the target MED28 (UniProt Q9H204), the log2 fold change is 0.021 (inactive).

Turning to MRPL30 isoform 2 (UniProt Q8TCC3), the log2 fold change is -0.006 (inactive).

Regarding LRRC7 (UniProt Q96NW7), the log2 fold change was 0.09 (inactive).

As for KRAS isoform 2 (UniProt P01116), the log2 fold change is 0.004 (inactive).

For METTL21A (UniProt Q8WXB1), the log2 fold change was 0.009 (inactive).

For the target MEX3A (UniProt A1L020), the log2 fold change is -0.162 (inactive).

For MED25 isoform 3 (UniProt Q71SY5), the log2 fold change is 0.057 (inactive).

MAP4K4 isoform 6 (UniProt O95819): the log2 fold change was 0.002 (inactive).

Turning to MME (UniProt P08473), the log2 fold change was -0.025 (inactive).

With MAPKAP1 (UniProt Q9BPZ7), the log2 fold change is -0.034 (inactive).

Compound in the next assay: CC1=CC=C(C=C1)SC2=C3C=C(SC3=CN=C2)C(=O)N
The description is as above. A digest of the protocol:
as §1
Consider MPDZ (UniProt O75970), for which the log2 fold change was -0.029 (inactive).

In the case of KIF3C (UniProt O14782), the log2 fold change is 0.044 (inactive).

Consider MRPL22 (UniProt Q9NWU5), for which the log2 fold change is 0.069 (inactive).

For LRIF1 (UniProt Q5T3J3), the log2 fold change was -0.197 (inactive).

Take MCUB (UniProt Q9NWR8): the log2 fold change is 0.204 (inactive).

Consider MAN2B2 (UniProt Q9Y2E5), for which the log2 fold change is 0.012 (inactive).

With MRPL27 (UniProt Q9P0M9), the log2 fold change is 0.079 (inactive).

In the case of KIF18B (UniProt Q86Y91), the log2 fold change is -0.121 (inactive).

In the case of LRRIQ1 (UniProt Q96JM4), the log2 fold change is -0.069 (inactive).

With LGALS3BP (UniProt Q08380), the log2 fold change is 0 (inactive).

KRAS (UniProt P01116): the log2 fold change was -0.058 (inactive).

Consider MDM1 (UniProt Q8TC05), for which the log2 fold change is -0.079 (inactive).

LEPROT (UniProt O15243): the log2 fold change was 0 (inactive).

With LIMK1 (UniProt P53667), the log2 fold change is -0.148 (inactive).

Consider MED28 (UniProt Q9H204), for which the log2 fold change is 0.009 (inactive).

As for MRPL30 isoform 2 (UniProt Q8TCC3), the log2 fold change was 0.087 (inactive).

As to LRRC7 (UniProt Q96NW7), the log2 fold change was 0.086 (inactive).

Take KRAS isoform 2 (UniProt P01116): the log2 fold change was 0.059 (inactive).

Take METTL21A (UniProt Q8WXB1): the log2 fold change was -0.032 (inactive).

Take LRP1 (UniProt Q07954): the log2 fold change was -0.049 (inactive).

As to LY6E (UniProt Q16553), the log2 fold change is -0.042 (inactive).

On to MAPK7 (UniProt Q13164), for which the log2 fold change was -0.013 (inactive).

On to MED25 isoform 3 (UniProt Q71SY5), for which the log2 fold change is 0.025 (inactive).

Consider MAP4K4 isoform 6 (UniProt O95819), for which the log2 fold change was 0.037 (inactive).

With MME (UniProt P08473), the log2 fold change is -0.043 (inactive).

With KIF21A (UniProt H0YI78), the log2 fold change was 0.031 (inactive).

The record behind these values is the supplement of paper PMC10849652.
